Experimental data from PubChem BioAssay (Tox21).
Results filed as inconclusive are left out. Calls of active or inactive are those of the source. Calls follow the shape of the full dose curve.

target: Progesterone receptor (Homo sapiens) (UniProt P06401); experiment: qHTS assay to identify small molecule agonists of the progesterone receptor (PR) signaling pathway (AID 1346784); settings: PR-UAS-bla HEK293T, beta-lactamase FRET ratio, 16 h; series mostly up to 92.4 µM; activation: at the top concentration; also: nearly all actives have a fitted effect of over 30% in size
Sequence (P06401 whole entry, looked up): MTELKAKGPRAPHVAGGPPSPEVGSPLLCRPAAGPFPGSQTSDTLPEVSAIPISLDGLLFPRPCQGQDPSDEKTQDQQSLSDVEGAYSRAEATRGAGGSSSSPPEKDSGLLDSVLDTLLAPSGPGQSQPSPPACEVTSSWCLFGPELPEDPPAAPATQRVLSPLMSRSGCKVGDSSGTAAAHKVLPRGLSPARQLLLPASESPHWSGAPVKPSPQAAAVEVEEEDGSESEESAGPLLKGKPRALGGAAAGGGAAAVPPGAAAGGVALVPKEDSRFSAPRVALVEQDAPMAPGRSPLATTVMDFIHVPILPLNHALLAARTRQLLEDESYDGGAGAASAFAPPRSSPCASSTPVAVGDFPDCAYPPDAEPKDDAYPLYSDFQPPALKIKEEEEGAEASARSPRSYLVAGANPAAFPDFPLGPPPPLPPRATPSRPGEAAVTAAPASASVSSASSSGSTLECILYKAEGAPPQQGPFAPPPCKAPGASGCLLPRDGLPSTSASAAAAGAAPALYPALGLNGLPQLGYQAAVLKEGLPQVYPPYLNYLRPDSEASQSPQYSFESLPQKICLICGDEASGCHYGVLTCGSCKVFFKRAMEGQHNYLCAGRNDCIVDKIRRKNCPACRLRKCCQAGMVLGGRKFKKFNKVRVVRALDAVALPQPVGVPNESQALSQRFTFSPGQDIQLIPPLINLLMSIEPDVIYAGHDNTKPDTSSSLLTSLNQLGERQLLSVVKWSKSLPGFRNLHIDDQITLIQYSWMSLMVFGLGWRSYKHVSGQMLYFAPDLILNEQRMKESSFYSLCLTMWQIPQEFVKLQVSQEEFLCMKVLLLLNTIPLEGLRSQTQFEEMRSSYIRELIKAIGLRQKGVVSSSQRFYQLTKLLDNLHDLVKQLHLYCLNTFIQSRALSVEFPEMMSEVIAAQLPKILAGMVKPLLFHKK
Excerpt: U.S. Tox21 Program National Center for Advancing Translational Sciences [NCATS] NIH Chemical Genomics Center [NCGC] U.S. Environmental Protection Agency [EPA] National Institutes of Environmental Health Sciences [NIEHS] National Toxicology Program [NTP] U.S. Food and Drug Administration [FDA] […] Endocrine disrupting chemicals (EDCs) and their interactions with steroid hormone receptors like PR causes disruption of normal endocrine function. To identify the compounds that activate PR signaling, a PR-UAS-bla GripTite cell line i.e. PR-UAS-bla HEK 293T (Invitrogen, Carlsbad, CA, USA) containing a beta-lactamase reporter gene under the control of an Upstream Activator Sequence (UAS) was used to screen Tox21 10K compound library.
Tox21 Assay Protocol Summary: PR-UAS-bla HEK 293T cells were dispensed at 3,000 cells/5 uL of assay medium containing 2% charcoal stripped FBS per well into black wall/clear-bottom 1536-well plates using a Multidrop Combi (ThermoFisher Scientific, Waltham, MA) dispenser. After the assay plates were incubated at a 37C and 5% CO2 for 6hr, 23 nL of compounds dissolved in DMSO, positive controls or DMSO only was transferred to the assay plate by a Pintool station (Kalypsys, San Diego, CA). The plates were incubated at 37C and 5% CO2 for 16hr. Then 1 uL of LiveBLAzer B/G FRET substrate was added using a BioRAPTR FRD (Flying Reagent Dispenser, Aurora Discovery, San Diego, CA). After the plates were incubated at room temperature for 2 hours, fluorescence intensity was measured by an Envision plate reader (PerkinElmer, Shelton, CT).
% is scaled to controls: 0 for no effect and ±100 for the full control effect; potency is read from the fitted curve at half-maximal effect.

Compound | activation | Potency
O=[N+]([O-])c1ccc2ncccc2c1 | -0.0079% (inactive) | 
CCC(C)(C)C(=O)O | 0.32% (inactive) | 
CCCCCCOC(=O)CCCCC | -0.654% (inactive) | 
CC1CCCC(=O)C1=O (stereo not given) | -0.456% (inactive) | 
Cc1ccc(N(CCO)CCO)cc1 | -1.61% (inactive) | 
O=C(O)CCCc1c[nH]c2ccccc12 | -0.551% (inactive) | 
CCCCCCCCCCCCCCCC(=O)OCC | 0.136% (inactive) | 
O=C(O)CCC(=O)OC[C@@H](NC(=O)C(Cl)Cl)[C@H](O)c1ccc([N+](=O)[O-])cc1 | 1.97% [at 42.5 µM] (inactive) | 
CC(CCc1ccc(O)cc1)NCCc1ccc(O)c(O)c1 (stereo not given) | -0.328% [at 42.5 µM] (inactive) | 
COc1ccc2nc(S(=O)Cc3ncc(C)c(OC)c3C)[nH]c2c1 (stereo not given) |  | inactive
CCCCC[C@H](O)/C=C/[C@H]1[C@H](O)CC(=O)[C@@H]1C/C=C\CCCC(=O)O | -0.798% [at 42.5 µM] (inactive) | 
Oc1cccc2[nH]ccc12 | 1.58% [at 42.5 µM] (inactive) | 
C[C@@H]1[C@H](O)[C@@H](C)/C=C/C=C\C=C\C=C\C=C\C=C\C=C\[C@H](O[C@@H]2O[C@H](C)[C@@H](O)[C@H](N)[C@@H]2O)C[C@@H]2O[C@](O)(C[C@@H](O)C[C@@H](O)[C@H](O)CC[C@@H](O)C[C@@H](O)CC(=O)O[C@H]1C)C[C@H](O)[C@H]2C(=O)O (stereo in doubt) | -0.239% (inactive) | 
CC(C)(C(=O)c1cccnc1)c1cccnc1 | -0.052% [at 42.5 µM] (inactive) | 
CCCCCCCC(=O)OCCCCCC | -4.17% (inactive) | 
O=S(=O)(Cl)c1c(Cl)cccc1Cl | -0.0201% (inactive) | 
CCN(CC)CC(=O)Nc1c(C)cccc1C(=O)OC | 2.5% [at 42.5 µM] (inactive) | 
O=C1[C@@H]2[C@H]3CC[C@H](C3)[C@@H]2C(=O)N1CCCCN1CCN(c2ncccn2)CC1 | 0.134% [at 42.5 µM] (inactive) | 
COc1cc(NC(C)CCCN)c2ncccc2c1 (stereo not given) | -1.16% [at 42.5 µM] (inactive) | 
Nc1ccc(S(=O)(=O)NCc2ccccc2)cc1 | -2.22% [at 42.5 µM] (inactive) | 

Compound | activation | Potency
CNS(=O)(=O)c1cc(C(=O)N2CCC(CCN3C4CCC3CC(n3c(C)nc5ccccc53)C4)(c3cccc(F)c3)CC2)c(Cl)cc1F (stereo not given) | 6.33% (inactive) | 
COc1cc(C(C)=O)ccc1OCCCN1CCC(c2noc3cc(F)ccc23)CC1 | 2.05% [at 42.5 µM] (inactive) | 
CC1CCc2nccnc21 (stereo not given) | -0.239% (inactive) | 
O=C(O)c1ccc(O)cc1O | 1.94% (inactive) | 
O=[N+]([O-])C1(Br)COCOC1 | -1.56% (inactive) | 
Cc1cccc(C)c1NC(=O)c1cc(S(N)(=O)=O)c(Cl)cc1O | -3.7% [at 42.5 µM] (inactive) | 
O=C(O)c1cc(Cl)cc(Cl)c1O | 3.9% (inactive) | 
Nc1ccc(N=Nc2ccc(N)cc2)cc1 | -1.14% [at 42.5 µM] (inactive) | 
CC(C)Cc1ccc(CC(=O)O)cc1 | -0.442% [at 42.5 µM] (inactive) | 
CC[C@H]1OC(=O)[C@H](C)[C@@H](O[C@H]2C[C@@](C)(OC)[C@@H](O)[C@H](C)O2)[C@H](C)[C@@H](O[C@@H]2O[C@H](C)C[C@H](N(C)C)[C@H]2O)[C@](C)(O)C[C@@H](C)CN(C)[C@H](C)[C@@H](O)[C@]1(C)O | -4% [at 42.5 µM] (inactive) | 
COc1ccc(-c2cc(C(F)F)nn2-c2ccc(S(N)(=O)=O)cc2)cc1F | 1.77% [at 42.5 µM] (inactive) | 
CC(=O)OCC(=O)[C@@]1(OC(C)=O)[C@@H](C)C[C@H]2[C@@H]3C[C@H](F)C4=CC(=O)C=C[C@]4(C)[C@@]3(F)[C@@H](O)C[C@@]21C |  | 237 nM (active)
N[C@@H](Cc1cc(I)c(O)c(I)c1)C(=O)O | 0.312% [at 42.5 µM] (inactive) | 
CC(=O)C(=O)CC(C)C | -0.324% (inactive) | 
Nc1cccc2c(N)cccc12 |  | 1930 nM (active)
CS(=O)(=O)c1ccc([C@@H](C[C@H]2CCC(=O)C2)C(=O)Nc2cnccn2)cc1Cl | -1.23% (inactive) | 
c1ccc(CNc2ncnc3c2ncn3C2CCCCO2)cc1 (stereo not given) | -1.01% (inactive) | 
CCCCCCCCCCCCCOS(=O)(=O)O | 4.76% (inactive) | 
COc1ccc(C)cc1 | -0.645% (inactive) | 
CCCCCCCCCCCCCCCCCC(=O)OCC(CC)CCCC (stereo not given) | -0.339% (inactive) | 
